Bim-Mcl-1 = inhibitors of Bim-Mcl-1 interaction, human | hit rate 0.1% among 190,000 | AID 1009 | Bead-based flow cytometry, Bim peptide-Mcl-1 binding | inhibition, % at 10 µM; in the data active means inhibition above about 40%;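 further: 0% = no compound tracer wells and 100% = peptide blocker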
Target sequence (Q07820 whole entry, looked up): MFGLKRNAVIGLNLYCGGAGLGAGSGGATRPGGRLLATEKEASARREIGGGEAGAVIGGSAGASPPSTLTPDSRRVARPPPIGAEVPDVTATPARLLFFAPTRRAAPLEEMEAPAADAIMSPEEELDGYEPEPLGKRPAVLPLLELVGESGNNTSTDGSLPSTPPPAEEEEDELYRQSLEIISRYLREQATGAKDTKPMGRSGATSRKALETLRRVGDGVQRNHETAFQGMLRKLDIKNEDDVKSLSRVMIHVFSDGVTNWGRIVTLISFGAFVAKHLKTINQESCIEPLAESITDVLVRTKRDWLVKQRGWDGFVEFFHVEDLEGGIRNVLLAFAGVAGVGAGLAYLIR
Mcl1 Noxa PPI = Mcl-1/Noxa interaction inhibition. Q07820. TR-FRET Mcl-1/Noxa peptide binding, 2 h. inhibition, % at 21.7 µM. hit rate 1.5% among 220,000. AID 1022;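 active means compounds that cut the protein-peptide binding signal by more than 50% relative to plate controls in a single-dose test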;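 further: His-tagged Mcl-1 with rhodamine Noxa BH3 peptide and terbium anti-His antibody; 0% = Mcl-1 plus Noxa peptide wells and 100% = peptide-only wells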
Mcl1 Bid PPI = Mcl-1/Bid interaction inhibition | TR-FRET Mcl-1/Bid-Dy647 peptide binding, 1536-well | inhibition, % at 21.7 µM | AID 1021 | hit rate 0.97% among 220,000;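 active means compounds that cut the binding signal by more than half at the single screening dose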;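 further: His-tagged Mcl-1 with europium anti-His antibody binding Bid BH3 peptide; 0% = Mcl-1 plus peptide wells and 100% = peptide-only wells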
p47phox inh = p47phox (human) inhibition; inhibition, % at 24.7 µM; P14598; hit rate 0.53% among 220,000; p47phox/p22phox peptide binding, fluorescence polarization, 2 h; AID 1274;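 active means inhibition above about 30%, limit read from the data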;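 further: 0% = p47phox with labelled peptide and 100% = labelled peptide alone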
m-calpain inh = blocks pig calpain II enzyme activity; hit rate 0.37% among 220,000; purified calpain II, fluorogenic peptide substrate, 30 min; AID 1236; inhibition, % at 16 µM;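 active means inhibition above about 50%, limit read from the data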
14-3-3 Bad inh = disrupts binding of bovine 14-3-3 zeta to phospho-Bad peptide; P63103; TR-FRET 14-3-3zeta/Dy647-pBad peptide displacement, 1 h; inhibition, % at 21.7 µM; hit rate 0.71% among 220,000; AID 781;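 active means inhibition above about 70%, limit read from the data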;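 further: 0% = full 14-3-3 plus peptide FRET controls and 100% = background without 14-3-3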
Target sequence (P63103 whole entry, looked up): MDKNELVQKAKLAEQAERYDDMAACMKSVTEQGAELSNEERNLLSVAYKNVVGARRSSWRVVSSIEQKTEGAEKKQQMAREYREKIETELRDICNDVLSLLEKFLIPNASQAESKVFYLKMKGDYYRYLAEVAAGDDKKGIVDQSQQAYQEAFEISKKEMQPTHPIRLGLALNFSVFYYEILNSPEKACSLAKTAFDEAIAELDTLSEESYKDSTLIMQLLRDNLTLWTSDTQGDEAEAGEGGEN
* = called active by the depositor; nt = no result shown. An excerpt weighted towards active compounds, which were near 3.4% of everything screened.

SMILES	Bim-Mcl-1	Mcl1 Noxa PPI	Mcl1 Bid PPI	p47phox inh	m-calpain inh	14-3-3 Bad inh
O=C(Nc1ccc2nc3ccccc3nc2c1)c1ccccc1	7	81*	33	2	-63	4
Cc1ccc(COc2cccc3c2CCN(Cc2ccc(F)cc2)C3=O)cc1	-3	12	54*	-18	23	4
O=[N+]([O-])c1cc2oc3c(c2c(C=NCc2ccncc2)c1O)CCCC3	-3	43	-36	6	-56	-16
Cc1ccc(Nc2cc(-n3cccn3)ncn2)c(C)c1	-3	7	-18	-11	-7	11
O=c1[nH]c2c(s1)C(c1ccc(O)cc1)C1C3CCC(C3)C1S2 (stereo unspecified)	0	54*	48	-10	9	5
COc1cccc(Oc2c(C)oc3c(CN4CCCC4)c(O)ccc3c2=O)c1	nt	-5	96*	-4	-315	5
O=C(NNC(=O)C12CC3CC(CC(C3)C1)C2)c1ccco1	88*	-4	-20	3	6	6
COc1cc(OC)c2c(O)c3c(c(-c4c5c(c(O)c6c(OC)cc(OC)cc46)CO[C@@H](C)[C@H]5O)c2c1)[C@H](O)[C@H](C)OC3	-4	102*	79*	-121	26	44
COc1ccc(C2C(C#N)=C(N)Oc3cc(O)ccc32)cc1OC (stereo unspecified)	-2	6	-43	-3	-13	-6
Cc1cc(N)ccc1N=Nc1c(C)n(C)n(-c2ccccc2)c1=O	1	17	-65	-4	6	-30
COc1ccccc1C(=O)NC1CCN(C(=S)NCCc2ccccc2)CC1	3	-2	-41	-12	-19	-13
COc1ccc(-c2ncnc(C(F)(F)F)c2-c2csc(C)n2)c(O)c1	nt	-23	-33	-11	0	2
CC(CC(=O)Nc1ccc(S(=O)(=O)N2CCOCC2)cc1)c1ccccc1 (stereo unspecified)	nt	6	-40	-10	-28	9
COc1cccc(CC2(CO)CCCN(CC3=Cc4cc(Cl)ccc4OC3)C2)c1 (stereo unspecified)	-1	10	-16	-36	-24	-16
Nc1c(C(=O)NCc2ccc3c(c2)OCO3)nnn1Cc1ccc(Br)cc1	nt	-2	-36	-21	6	10
CCN(CC)c1ccc(NC(=O)COC(=O)c2cccs2)cc1	-5	30	-23	0	1	-10
COc1ccc(/C=C2\SC(=O)NC2=S)cc1OC	23	64*	-63	-15	-5	5
O=C(c1ccccc1)c1nn(-c2ccc(Cl)cc2)c(=O)cc1C(F)(F)F	-1	-8	-19	-1	-5	1
CC(C)N=c1scc(-c2cccs2)n1/N=C/c1ccc(O)c(O)c1O	-3	52*	-94	-8	-59	-20
COc1ccc(NC(=O)c2sccc2C)cn1	0	-3	0	8	11	1
Cc1c(Br)c(C(F)(F)F)nn1CC(=O)NCc1ccccc1	-2	18	-15	2	18	-7
CCCCCCCNC1=CC(=O)CC(c2ccccc2)C1 (stereo unspecified)	9	5	-35	-7	74*	-3
COC/C=C/C1=CC2=CC(=O)C(C)(OC(=O)c3cnc4ccccc4n3)C(=O)C2=CN1Cc1ccccc1 (stereo unspecified)	nt	34	-44	8	-41	-3
COCCNC(=O)c1ccc(-c2csc(C)n2)cc1	-3	-3	-17	-12	-27	-26
Cc1ccc(C(=O)NC2(C(F)(F)F)N=C3SCCN3C2=O)cc1 (stereo unspecified)	0	-3	-23	-11	-21	74*
SMILES	Bim-Mcl-1	Mcl1 Noxa PPI	Mcl1 Bid PPI	p47phox inh	m-calpain inh	14-3-3 Bad inh
CCCCCn1nnc2c(=O)oc3ccccc3c21	2	4	-6	1	-11	-5
COC(=O)CCC(=O)OC1(C)C(=O)C=C2C=C3CCCN3C=C2C1=O (stereo unspecified)	nt	54*	-48	8	7	-2
CCOC(=O)/C(=C/C1=CC(=C/N(C)C)/C(=O)O1)C(C)=O	nt	6	-30	-25	10	-13
O=C1c2ccccc2-c2onc3ccc(Oc4ccccc4)c1c23	14	43	9	-79	-36	-1
O=C(COC(=O)c1ccc(F)cc1F)Nc1ccc2[nH]c(=O)[nH]c2c1	0	69*	-1	-12	-38	0
O=C(N/N=C/c1ccco1)c1ccccc1OCc1ccc(Br)cc1	0	16	-12	-2	26	-14
O=C(c1ccccc1)N1CCN(c2ncnc3sc4c(c23)CCC4)CC1	-1	13	-8	-12	3	-7
CCCCN(CCCC)CCn1cnc2c([nH]c3ccc(OC)cc32)c1=O	3	55*	-30	-4	-81	4
COc1cc(C(=O)NCCc2ccc(S(=O)(=O)N3CCCC3)cc2)cc(OC)c1OC	2	-4	-18	-6	3	-3
Nc1nnc(CC(=O)N/N=C/c2cccc(OCCOc3ccccc3)c2)s1	0	-6	51*	-9	-13	11
O=C(CNc1ccccc1)NNC1=NCCC1	-5	13	-13	-6	19	89*
O=C(CSc1ccc2ccccc2n1)Nc1nsc(-c2ccc(Cl)cc2)n1	-270	19	61*	19	-37	52
Cc1ccc2nc(-c3ccc(SCC(=O)Nc4nc(C)cs4)nc3)[nH]c2c1	-5	21	-23	-29	-66	-4
O=S(=O)(c1ccccc1)N1CCN(c2ccnc3cc(Cl)ccc23)CC1	-2	10	6	5	-28	71*
Cc1cc(C2CC(=O)Nc3ccccc3S2)c(C)s1 (stereo unspecified)	nt	7	-7	-11	-3	-3
Cc1oc2c(O)c(O)ccc2c(=O)c1-c1cnn(-c2ccccc2)c1	0	56*	-54	-5	8	-10
C#Cc1ccc([C@H]2C=C(C(=O)N3CCN(Cc4ccc5c(c4)OCO5)CC3)O[C@@H](OCC)[C@@H]2CCCO)cc1	-3	-12	2	-5	-1	-6
CCN=c1scc(-c2cccs2)n1/N=C/c1cc(OC)ccc1O	-3	25	-30	-5	15	-14
CC(C)Cn1ccc(=O)n(CC(C)C)c1=O	-10	-5	55*	4	13	14
O=C(O)c1cc(-c2ccc(/C=C3\NC(=O)N(c4ccccc4)C3=O)o2)ccc1Cl	nt	73*	-14	-58	-11	8
Cc1cc2cc3c(=O)[nH]c(=O)[nH]c3nc2cc1C	nt	3	0	151*	-155	-14
Cc1ccc(C(=O)Cn2nc(C(=O)O)c3ccccc3c2=O)cc1C	nt	-13	-10	-4	14	1
O=S(=O)(c1ccc(Cl)cc1)N1CCN(C(=S)Nc2ccc(F)c(Cl)c2)CC1	-2	13	-41	7	3	-8
Nc1ccc(SCC(=O)Nc2cccc([N+](=O)[O-])c2)cc1	0	-10	-33	4	-16	-12
O=C(CN1CCN(c2ccc(O)cc2)CC1)NC(=O)NCc1ccco1	-2	52*	-50	3	-49	-9
Fc1cccc(CN2CCCCCCC2)c1	-5	33	42	-8	-21	78*

Screens deposited in PubChem BioAssay by several laboratories.
